# Reference: PubChem BioAssay
# Active and inactive are the calls of the source.
# Columns and labels:
# [1] = system: Plasmodium falciparum Sir2 (PF13_0152, Sir2A); test: Plasmodium falciparum Sir2A binding compounds – biochemical, small-molecule microarray, 635 nm fluorescence, primary screen (AID 1098); conditions: fluorescence 635 nm, higher = more signal;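 also: score merges spot fluorescence intensity with its signal-to-noise ratio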
# [2] = probe aDKK1 binding to arrayed compounds – biochemical, biotinylated probe, 635/667 nm fluorescence, primary screen (AID 1099); conditions: small-molecule microarray, higher = more signal;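 also: score merges 667nm spot fluorescence with signal to noise across triplicate slides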
# [3] = probe aCHRDL2 binding to arrayed compounds – biochemical, biotinylated probe, 635/667 nm fluorescence, primary screen (AID 1100); conditions: small-molecule microarray, higher = more signal
# [4] = change in splice reporter luminescence, either direction, cell-based, HEK293, spliceosome inhibition project, primary screen (AID 1101); conditions: HEK293 splicing luciferase reporter, 24 h, higher = more signal, called active from +8 up or from −8 down;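 also: HEK293 cells carrying a splicing-competent luciferase reporter gene; test concentration not given here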
# [5] = target: Fibroblast growth factor 10 (Homo sapiens) (UniProt O15520); test: compounds binding fibroblast growth factor 10 – biochemical, small-molecule microarray, 635 nm fluorescence, primary screen (AID 1102); conditions: FGF10 binding, fluorescence 635 nm, higher = more signal
# Chain of Fibroblast growth factor 10 (Homo sapiens) (O15520 whole entry, looked up): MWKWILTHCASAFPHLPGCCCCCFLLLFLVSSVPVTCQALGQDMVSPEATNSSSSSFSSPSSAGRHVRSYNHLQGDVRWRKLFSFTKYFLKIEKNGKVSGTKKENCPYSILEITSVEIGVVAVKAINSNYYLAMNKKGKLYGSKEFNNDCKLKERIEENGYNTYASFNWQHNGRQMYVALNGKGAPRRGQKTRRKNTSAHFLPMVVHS
# [6] = system: glycogen synthase kinase-3 (GSK3A per assay name; protocol says GSK3B); test: compounds binding glycogen synthase kinase-3 – biochemical, small-molecule microarray, 635 nm fluorescence, GSK3A, primary screen (AID 1103); conditions: fluorescence 635 nm, higher = more signal; also: the record names both GSK3A and GSK3B
# [7] = target: Epidermal growth factor receptor (Homo sapiens) (UniProt P00533); test: compounds binding epidermal growth factor receptor – biochemical, small-molecule microarray, 635 nm fluorescence, primary screen (AID 1104); conditions: EGFR binding, higher = more signal;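 also: score merges 667 nm emission intensity with spot signal to noise over triplicate slides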
# Chain of Epidermal growth factor receptor (Homo sapiens) (P00533 whole entry, looked up): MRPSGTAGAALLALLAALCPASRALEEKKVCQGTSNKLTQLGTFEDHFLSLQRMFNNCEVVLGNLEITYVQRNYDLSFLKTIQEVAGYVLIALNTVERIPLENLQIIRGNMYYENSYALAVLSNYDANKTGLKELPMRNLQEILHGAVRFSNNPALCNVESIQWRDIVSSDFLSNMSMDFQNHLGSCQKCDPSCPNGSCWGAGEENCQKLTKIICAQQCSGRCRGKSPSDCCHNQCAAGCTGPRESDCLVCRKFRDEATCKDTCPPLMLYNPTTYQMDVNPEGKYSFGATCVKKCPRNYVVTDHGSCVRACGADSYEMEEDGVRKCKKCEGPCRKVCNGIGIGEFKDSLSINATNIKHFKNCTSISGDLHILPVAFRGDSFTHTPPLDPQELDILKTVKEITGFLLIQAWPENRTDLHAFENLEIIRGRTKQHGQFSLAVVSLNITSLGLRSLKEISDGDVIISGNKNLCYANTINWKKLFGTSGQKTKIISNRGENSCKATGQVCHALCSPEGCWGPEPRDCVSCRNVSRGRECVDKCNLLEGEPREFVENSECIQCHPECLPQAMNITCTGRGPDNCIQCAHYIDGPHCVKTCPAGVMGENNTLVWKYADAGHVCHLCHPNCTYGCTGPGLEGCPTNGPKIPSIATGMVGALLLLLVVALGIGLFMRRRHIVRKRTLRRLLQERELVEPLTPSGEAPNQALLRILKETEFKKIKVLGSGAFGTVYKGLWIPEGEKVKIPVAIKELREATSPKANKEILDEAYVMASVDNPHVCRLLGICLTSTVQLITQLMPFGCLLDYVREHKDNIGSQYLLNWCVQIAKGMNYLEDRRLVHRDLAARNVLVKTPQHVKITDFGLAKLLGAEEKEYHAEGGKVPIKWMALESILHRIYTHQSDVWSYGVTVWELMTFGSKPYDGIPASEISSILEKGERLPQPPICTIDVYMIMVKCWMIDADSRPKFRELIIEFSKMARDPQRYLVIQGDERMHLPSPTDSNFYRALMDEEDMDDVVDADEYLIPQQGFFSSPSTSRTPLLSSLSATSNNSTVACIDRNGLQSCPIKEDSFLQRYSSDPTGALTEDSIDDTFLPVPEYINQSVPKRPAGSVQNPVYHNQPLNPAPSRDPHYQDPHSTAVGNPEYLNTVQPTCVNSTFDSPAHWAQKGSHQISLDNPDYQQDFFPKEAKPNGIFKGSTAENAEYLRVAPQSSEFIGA
# [8] = target: Follistatin-related protein 3 (Homo sapiens) (UniProt O95633); test: compounds binding follistatin-related protein 3 – biochemical, small-molecule microarray, 635 nm fluorescence, primary screen (AID 1105); conditions: FSTL3 binding, higher = more signal;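 also: score merges emission near 667 nm and signal to noise per printed spot across three slides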
# Chain of Follistatin-related protein 3 (Homo sapiens) (O95633 whole entry, looked up): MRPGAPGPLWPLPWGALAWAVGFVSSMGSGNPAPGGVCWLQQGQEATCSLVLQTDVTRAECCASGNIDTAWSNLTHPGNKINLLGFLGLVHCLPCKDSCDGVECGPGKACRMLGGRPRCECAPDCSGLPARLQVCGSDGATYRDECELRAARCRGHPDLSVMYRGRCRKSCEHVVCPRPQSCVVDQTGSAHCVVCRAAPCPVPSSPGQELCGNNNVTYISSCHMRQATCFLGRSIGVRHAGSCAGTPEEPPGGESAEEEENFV
# [9] = target: Dickkopf-related protein 1 (Homo sapiens) (UniProt O94907); test: small molecules binding DKK1 protein – biochemical, small-molecule microarray, 635 nm fluorescence scan, primary screen (AID 1106); conditions: higher = more signal;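 also: score merges emission near 667 nm with signal to noise over three replicate slides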
# Chain of Dickkopf-related protein 1 (Homo sapiens) (O94907 whole entry, looked up): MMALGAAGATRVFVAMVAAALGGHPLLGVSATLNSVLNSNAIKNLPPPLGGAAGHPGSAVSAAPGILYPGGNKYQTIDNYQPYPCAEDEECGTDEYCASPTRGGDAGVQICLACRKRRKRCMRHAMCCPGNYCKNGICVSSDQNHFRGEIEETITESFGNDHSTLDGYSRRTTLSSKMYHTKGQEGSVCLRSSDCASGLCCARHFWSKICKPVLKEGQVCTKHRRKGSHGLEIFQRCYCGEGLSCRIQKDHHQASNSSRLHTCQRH
# [10] = system: Inhibin beta A chain (activin A); test: small molecules binding activin A – biochemical, small-molecule microarray, 635 nm fluorescence scan, primary screen (AID 1107); conditions: INHBA, higher = more signal;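 also: mouse activin A protein probed at 4.33 µg/mL on printed slides; score merges bound-protein fluorescence near 667 nm with spot signal-to-noise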
# [11] = system: Human papillomavirus type 1a protein E7 (residues 44-93); test: small molecules binding HPV E7 44-93 – biochemical, small-molecule microarray, residues 44-93, 635 nm fluorescence, primary screen (AID 1108); conditions: fluorescence 635 nm, higher = more signal;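 also: E7 fragment applied at 1 µg/mL in TBST for 1 h at 4 C; score combines spot fluorescence with its signal to noise ratio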
# [12] = hepatitis C replication reporter changes, two-sided – Huh7 cells, luciferase reporter, HCV replication inhibitor project, primary screen (AID 1109); conditions: Huh7 HCV replicon luciferase reporter, 48 h; higher = more signal;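 also: huh7 hepatoma cells harbouring a luciferase neomycin HCV replicon reporter; luciferase luminescence as measure of HCV replicon replication; test concentration not given here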
# [13] = target: Left-right determination factor 2 (Homo sapiens) (UniProt O00292); test: small molecules binding LEFTY2 protein – biochemical, small-molecule microarray, 635 nm fluorescence scan, primary screen (AID 1110); conditions: higher = more signal
# Chain of Left-right determination factor 2 (Homo sapiens) (O00292 whole entry, looked up): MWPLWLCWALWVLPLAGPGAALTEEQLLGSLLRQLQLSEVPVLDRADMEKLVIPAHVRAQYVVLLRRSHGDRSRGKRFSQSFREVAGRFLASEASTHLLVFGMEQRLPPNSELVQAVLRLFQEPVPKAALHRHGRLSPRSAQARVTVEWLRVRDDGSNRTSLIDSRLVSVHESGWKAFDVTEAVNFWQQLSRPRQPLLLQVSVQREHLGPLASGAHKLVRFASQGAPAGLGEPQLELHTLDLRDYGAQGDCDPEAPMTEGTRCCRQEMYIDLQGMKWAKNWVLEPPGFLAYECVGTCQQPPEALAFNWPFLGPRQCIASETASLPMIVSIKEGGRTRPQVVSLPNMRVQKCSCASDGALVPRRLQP
# [14] = target: Calmodulin-1 (Homo sapiens) (UniProt P0DP23); test: small molecules binding calmodulin-1 with EGTA – biochemical, small-molecule microarray, Cy5-labelled CALM1, profiling panel (AID 1111); conditions: Cy5-CALM1 binding fluorescence, higher = more signal;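 also: labelled calmodulin applied in Tris saline Tween buffer holding calcium plus EGTA and DTT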
# [15] = target: Calmodulin-1 (Homo sapiens) (UniProt P0DP23); test: small molecules binding Ca-loaded calmodulin-1 – biochemical, small-molecule microarray, Cy5-labelled CALM1, plus calcium, artefact control for SMM control-protein annotation, profiling panel (AID 1112); conditions: Cy5-CALM1 binding fluorescence, higher = more signal;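 also: score merges spot fluorescence with signal to noise from triplicate slides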
# [16] = probe aWnt5a binding to arrayed compounds – biochemical, biotinylated probe, 635/667 nm fluorescence, primary screen (AID 1113); conditions: small-molecule microarray, higher = more signal;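 also: score merges 667 nm fluorescence intensity with signal-to-noise per printed feature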
# [17] = probe aShh binding to arrayed compounds – biochemical, biotinylated probe, 635/667 nm fluorescence, primary screen (AID 1114); conditions: small-molecule microarray, higher = more signal;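 also: probe is biotin-labelled aShh protein from a stem cell growth factor screen; measures binding of labelled protein to compounds printed on the slide; score merges feature fluorescence at 667 nm with signal-to-noise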
# [18] = probe aNog binding to arrayed compounds – biochemical, biotinylated probe, 635/667 nm fluorescence, primary screen (AID 1115); conditions: small-molecule microarray, higher = more signal;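 also: probe is biotinylated aNog protein used at 0.15 µg/mL for 1 h at 4 C; z-score combines 667 nm fluorescence of each spot with its signal to noise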
# [19] = target: Torsin-1A-interacting protein 1 (Homo sapiens) (UniProt Q5JTV8); test: compound microarray binding of lysate hLAP1 – cell lysate, small-molecule microarray, COS7 lysate, 635/667 nm fluorescence, primary screen (AID 1116); conditions: 635 nm fluorescence, higher = more signal
# Chain of Torsin-1A-interacting protein 1 (Homo sapiens) (Q5JTV8 whole entry, looked up): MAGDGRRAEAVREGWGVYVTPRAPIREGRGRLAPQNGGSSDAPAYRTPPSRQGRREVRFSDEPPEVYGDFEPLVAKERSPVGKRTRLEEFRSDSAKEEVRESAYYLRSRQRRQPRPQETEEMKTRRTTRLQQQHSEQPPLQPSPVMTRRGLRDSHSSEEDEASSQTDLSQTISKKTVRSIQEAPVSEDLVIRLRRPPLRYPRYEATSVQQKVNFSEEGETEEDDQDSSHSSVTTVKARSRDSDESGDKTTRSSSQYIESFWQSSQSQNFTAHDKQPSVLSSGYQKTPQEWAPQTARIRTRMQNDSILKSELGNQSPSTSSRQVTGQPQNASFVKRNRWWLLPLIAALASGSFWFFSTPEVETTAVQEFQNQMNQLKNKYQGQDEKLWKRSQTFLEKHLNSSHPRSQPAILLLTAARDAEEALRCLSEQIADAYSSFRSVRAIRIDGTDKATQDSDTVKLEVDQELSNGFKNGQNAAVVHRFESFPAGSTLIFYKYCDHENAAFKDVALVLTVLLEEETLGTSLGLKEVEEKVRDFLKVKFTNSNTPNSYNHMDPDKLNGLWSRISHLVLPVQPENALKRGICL
# [20] = target: Alpha-bungarotoxin (Bungarus multicinctus) (UniProt P60615); test: compounds binding labelled alpha-BTX control protein – biochemical, small-molecule microarray, Alexa647 label, 635/667 nm fluorescence, artefact control for SMM control protein annotation, profiling panel (AID 1117); conditions: alpha-BTX-A647 binding fluorescence, higher = more signal
# Chain of Alpha-bungarotoxin (Bungarus multicinctus) (P60615 whole entry, looked up): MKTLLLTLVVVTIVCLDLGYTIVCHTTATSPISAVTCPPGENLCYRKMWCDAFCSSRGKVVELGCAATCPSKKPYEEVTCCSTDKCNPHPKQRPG
SMILES,composite z-score [1],composite z-score [2],composite z-score [3],z-score [4],composite z-score [5],composite z-score [6],composite z-score [7],composite z-score [8],composite z-score [9],composite z-score [10],composite z-score [11],z-score [12],composite z-score [13],composite z-score [14],composite z-score [15],composite z-score [16],composite z-score [17],composite z-score [18],composite z-score [19],composite z-score [20]
CN(C)CCCCCCNC(=O)[C@H]1C[C@H]2C(=O)N[C@@H](CCCCN)C(=O)N2[C@H]1c1cccc(OCCO)c1,1.99,3.01,1.72,-0.361 (inactive),1.43,1.48,1.63,1.65,2.49,1.43,1.56,0.386,1.71,1.99,1.16,1.06,2.92,3.26,4.54,2.52
COc1ccc(C#Cc2ccc3c(c2)[C@]2(C(=O)N3)[C@H](C(=O)Nc3nc4ccccc4s3)[C@H]3C(=O)O[C@H](c4ccccc4)[C@H](c4ccccc4)N3[C@@H]2c2ccc(O)cc2)cc1,1.15,1.06,0.144,-0.444 (inactive),1.43,1.25,0.516,1.48,0.63,1.09,1.42,-1.04,0.653,1.7,0.782,0.383,1.3,2.23,0.934,1.66
C=C[C@H](OC)[C@@H](OC(=O)Nc1ccc(OC)cc1)c1ccc(O)c(F)c1,0.68,-0.446,0.3,-1.27 (inactive),-0.0655,-0.499,-1.49,-1.19,-1.16,-0.25,0.625,-0.276,-0.644,-1.25,-1.39,-0.28,0.0952,-0.478,1.14,-1.56
COCCCNC(=O)[C@]1(CCC(=O)OC(C)(C)C)N=C(c2ccc(OCCCO)cc2)O[C@@H]1c1ccccc1CN=[N+]=[N-],1.42,0.639,0.608,0.378 (inactive),1.41,1.3,-0.504,0.35,-0.299,0.733,1.31,-1.74,0.254,1.38,0.282,0.45,0.147,2.04,1.29,0.312
COc1cc(NN2C(C(O)c3ccco3)C=CC3C(=O)N(c4ccccc4)C(=O)C32)cc(OC)c1OC (stereo not given),1.69,0.157,0.485,0.523 (inactive),-0.0151,-0.0659,-0.395,0.373,-0.21,0.914,-0.271,-0.937,-0.198,-0.3,-0.657,-0.213,-0.29,0.133,1.05,0.425
COCCOC(=O)N1C(=O)[C@@]2(c3cc(C#CCCO)ccc31)[C@H](C(=O)N1CCCCCCC1)[C@H]1C(=O)O[C@H](c3ccccc3)[C@H](c3ccccc3)N1[C@@H]2c1ccc(OCCO)cc1,1.4,2.52,1.49,0.713 (inactive),0.888,0.704,1.59,1.55,1.63,1.67,1.39,-0.616,1.01,2.13,1.05,0.933,0.953,1.99,3.97,2.01
COC(=O)[C@@]1(CCC(=O)OC(C)(C)C)N=C(c2ccc(OCCCO)cc2)O[C@H]1c1ccccc1N=[N+]=[N-],1.13,0.255,0.662,2.6 (inactive),-0.113,-0.0727,-0.336,0.542,0.0186,0.431,0.799,-1.85,-0.0736,1.17,0.356,0.0101,0.178,-0.193,1.06,0.654
COCCCNC(=O)[C@@H]1c2ccccc2C(=O)N(Cc2ccccc2Cl)[C@H]1c1ccc(CO)cc1,0.471,0.167,0.199,0.5 (inactive),0.629,1.17,0.245,0.715,0.412,0.975,0.867,0.318,0.67,-0.48,-0.613,-0.0792,0.0684,-0.382,1.51,-0.195
O=C1C[C@@](C(=O)NC2CC2)(c2ccc([N+](=O)[O-])cc2)[C@@H](c2ccc(CO)cc2I)N1C1CCCCC1,1.02,0.666,-0.0524,-0.497 (inactive),1.19,0.931,0.414,1.25,0.486,0.245,1.43,-1.97,0.434,0.581,-0.183,-0.101,0.0756,0.217,0.388,1.24
CCCCC(CC)C(O)C1C=CC2C(=O)N(Cc3ccccc3)C(=O)C2N1n1cnnc1 (stereo not given),-0.503,0.197,0.552,-0.44 (inactive),-0.0566,-0.0058,-0.286,0.0568,-0.691,0.82,0.281,0.137,-0.729,-0.0327,-0.658,-0.124,-0.153,-0.127,-0.0742,0.308
COc1ccc([Si](C)(C)[C@H]2[C@H](CCO)O[C@@]3(C(=O)N(Cc4ccc(N(C=O)c5ccccc5)cc4)c4ccccc43)[C@@H]2C)cc1,-0.0179,-0.214,0.479,-1.07 (inactive),-0.697,-1.09,-0.969,-0.251,-0.36,0.213,-0.2,-4.65,-0.677,0.625,1.01,-0.124,-0.0553,-0.14,0.34,0.158
CCOC(=O)C[C@H]1[C@H](OC(=O)c2ccc(C(=O)c3ccccc3)cc2)[C@@H](NC(=O)CC(C)C)c2cc(OCCCO)ccc2N1C(=O)c1ccc2ccccc2n1,0.366,-0.0449,-0.399,-0.202 (inactive),0.811,1.25,0.373,1.41,1.09,0.241,1.15,-1.22,0.592,0.711,-0.297,-0.0704,-0.0793,-0.318,0.547,0.719
